# Measurements as given in PubChem BioAssay AID602293 (National Center for Advancing Translational Sciences (NCATS), 2012).
# Out of some 1,300 compounds screened, about 30 (2%) were called active. Not shown: some 10% with an inconclusive outcome. Calls come from the whole dose curve; as a rule, active = well fitted inhibition curve with a large enough effect; inconclusive = small, poorly fitted or top-dose-only effect; inactive = flat fitted curve, though single readings scatter. This excerpt belongs to a sample that is enriched for actives.
# Assay: qHTS for antagonists of the Thyroid Stimulation Hormone Receptor: Hit Validation in HTRF Activity in a Luteinizing Hormone Receptor Cell Line
# Settings: LHR-expressing cell line, cAMP HTRF, antagonist mode; series mostly up to 58 µM; activity change, negative = inhibition: at the top concentration
# Text: The thyroid-stimulating hormone receptor (TSHR) is a member of the 7 trans-membrane-spanning receptor (7TMR) family of cell surface receptors. TSHR-mediated hyperthyroidism is important in thyroid pathology. The development of small molecule antagonists of TSHR may lead to therapeutic approaches for TSHR-mediated hyperthyroidism caused by constitutively activating mutations or stimulating auto-antibodies associated with Graves' disease. Graves' disease is the leading cause of hyperthyroidism and is caused by autoantibodies that stimulate TSHR (TsAbs) causing thyroid growth and unregulated overproduction of thyroid hormones and existing treatments have liabilities (agranulocytosis). In addition, TSHRs are known to be expressed in multiple extrathyroidal tissues including bone, brain, kidney, testis, fat and cells of the immune system but the role of the TSHR in these tissues is not clear. Therefore, TSHR antagonists/inverse agonists could be used as probes of extrathyroidal TSHR function. Finally, TSHR inverse agonists, which are a subclass of antagonists that inhibit agonist-independent (or basal or constitutive) TSHR signaling, could be used to inhibit TSH-independent signaling in patients with recurrent or metastatic thyroid cancer who are receiving thyroid hormone to suppress TSH.
# In collaboration between scientist from the NCGC and the NIDDK, a miniaturized HTRF high-throughput screen was developed. It's a cell based assay, where an anti cAMP antibody contains a fluorescent cryptate tag (excitation 337 nm; emission 620 nm) and the acceptor is cAMP-d2 (excitation 620 nm; emission 665 nm). When antibody and cAMP-d2 interact and are excited by a 337 nm light, a FRET occurs resulting in emission at 665 nm. The assay is competition between cAMP-d2 and cAMP (from the cell lysate). The homogeneous protocol allows for one step dispense after stimulation that is automation friendly. In order to confirm specificity of the compounds to the TSHR, a confirmatory assay was conducted on a similar family member, the Luteinizing Hormone (LH) receptor, transfected into a HEK 293 cell line, using an orthogonal detection technology to measure cAMP stimulation: antibody-based Homogeneous Time Resolved Fluorescence (HTRF).
# NIH Chemical Genomics Center [NCGC]
# NIH Molecular Libraries Probe Centers Network [MLPCN]
# Assay Provider: Marvin Gershengorn, NIDDK
# Homogeneous Time Resolved Fluorescence (HTRF) cAMP Assay. HEK 293 cells stably transfected with a vector containing the LH receptor and maintained under hygromycin selection were obtained from the laboratory of Dr. Marvin Gershengorn. Compounds were assayed using a HTRF cAMP detection kit (Cisbio) on the LH receptor transfected cell line. Briefly, 750 cells were plated in 2.5 ul/well of complete media (DMEM containing 10 % FCS, and 100 uM RO 20-1724) in 1536 well solid bottom white plates and 23 nl/well compound in DMSO solution or controls was added. Following 30 minute incubation at room temperature, 2.5 ul/well of labeled d2 cAMP and 2.5 ul/well of anti-cAMP antibody (both diluted 1:20 in lysis buffer) were added to each well using a flying reagent dispenser (Aurora Discovery, San Diego) . Plates were measured using the Envision plate reader (PerkinElmer, Boston, MA) with excitation at 330 nm and emissions of 615 nm and 660 nm.
# % is set by controls: 0 for no effect and ±100 for the full control effect; potency is the fitted concentration of half-maximal effect.
Structure (SMILES),Potency,"activity change, negative = inhibition"
O=C(CSc1nc2cc(Cl)c(Cl)cc2[nH]1)c1ccc2c(c1)OCO2,,2.41% (inactive)
Cc1ccc2cccc(Oc3ncnc4scc(-c5ccccc5)c34)c2n1,,-7.58% (inactive)
COc1ccc(-c2cc(-c3nc4ccccn4c3NCc3ccccc3)ccc2OC)cc1,9.53 µM (active),
O=C(NCCC1=CCCCC1)C(=O)NCC1OCCCN1S(=O)(=O)c1ccccc1 (stereo not drawn),,3.6% (inactive)
COc1ccc(N2CCN(C(c3nnnn3CCc3ccccc3)C(C)C)CC2)cc1 (stereo not drawn),,-0.511% (inactive)
C1=C(CCNc2ncnc3c2[nH]c2ccccc23)CCCC1,,-9.93% (inactive)
COc1ccc(Cc2nc(C(=O)Nc3ccc(Cl)cc3)cs2)cc1,,-1.91% (inactive)
O=[N+]([O-])c1ccc(Sc2cccc[n+]2[O-])c2nonc12,23.9 µM (active),
O=C(Nc1ccccc1)c1nnsc1S(=O)(=O)c1ccc(Cl)cc1,,-4.24% (inactive)
CCCC(=NC(C)CC)C1=C(O)CC(c2ccccc2)CC1=O (stereo not drawn),,-1.47% (inactive)
COc1cc(C(C(=O)NCc2ccccc2)N(C(=O)c2snc(C(N)=O)c2N)C2CCCC2)cc(OC)c1OC (stereo not drawn),,-0.39% (inactive)
Cc1nc(NCCc2ccccc2)c(C#N)c(C)c1[N+](=O)[O-],,-0.65% (inactive)
COc1cc2sc3ccc(-c4ccc(CN5CCOCC5)cc4)cc3c(=O)c2cc1OC,,-5.62% (inactive)
CC1Cc2ccccc2N1C(=O)COC(=O)/C=C/c1ccc(F)cc1 (stereo not drawn),,-0.809% (inactive)
Cc1n[nH]c(C)c1S(=O)(=O)N1CCCC(C(=O)N2CCN(c3ccc(Cl)cc3)CC2)C1 (stereo not drawn),,-2.41% (inactive)
O=C(NC1CCCCC1)C(c1cccs1)N(Cc1cccs1)C(=O)c1cccs1 (stereo not drawn),,-9.17% (inactive)
O=C(COC(=O)c1cc(S(=O)(=O)N2CCOCC2)c(Cl)cc1Cl)c1ccc[nH]1,,-1.62% (inactive)
O=C(Oc1c(Br)cc([N+](=O)[O-])cc1Br)c1cccnc1,,1.3% (inactive)
N#C/C(=N\Nc1cccc([N+](=O)[O-])c1)C(=O)c1ccc(Br)cc1,,-1.57% (inactive)
CC(C)(C)OC(=O)NCCCCCc1cn([C@@H](CO)C(=O)NCCCCCCCCCCC(=O)N2CCN(C(=O)OC(C)(C)C)CC2)nn1,37.9 µM (active),
CCCCCCSc1ccc(-c2nc3ccc(Cl)cn3c2NCCCC)cc1OC,,-1.07% (inactive)
O=C(Nc1cccc(Cl)c1)Nc1ccc(Br)cc1F,,-5.11% (inactive)
COc1ccc(S(=O)(=O)Nc2ccc(C)cc2)cc1N(C)S(=O)(=O)c1ccc(Cl)cc1,,-3.51% (inactive)
CCC(=O)NC1=C(Cl)C(=O)C(NC(=O)CC)=C(Cl)C1=O,30.1 µM (active),
COc1ccc(S(=O)(=O)N2CCOC23CCN(C(=O)c2ccc(Cl)cc2Cl)CC3)cc1,,-0.906% (inactive)

Structure (SMILES),Potency,"activity change, negative = inhibition"
CCn1nc(C)cc1-c1nnc(Sc2ncc([N+](=O)[O-])s2)n1C,37.9 µM (active),
O=C1C=CC(=O)N1CCCCCCN1C(=O)C=CC1=O,33.8 µM (active),
COc1ccc(NS(=O)(=O)c2ccc3c(c2)Cc2ccccc2-3)cn1,,1.94% (inactive)
COc1ccc(CNC(=O)Cn2nc(Cc3cccnc3)c3ccccc3c2=O)cc1,,-0.39% (inactive)
O=c1[nH]nc(Cc2ccc(-c3cccc(Cl)c3)o2)c2ccccc12,,1.92% (inactive)
COC(=O)c1ccc(C2N=C(c3cccs3)CC(c3ccccc3O)N2)cc1 (stereo not drawn),,-2.24% (inactive)
COc1cc(NC(=O)Cn2nc(C(F)(F)F)c(Br)c2C)cc([N+](=O)[O-])c1,,-0.304% (inactive)
COc1cccc(N2CCN(c3ncnc4c3cnn4-c3ccc(C)cc3C)CC2)c1,33.8 µM (active),
CCN(c1ccccc1)S(=O)(=O)c1ccc(NC(=O)c2nc(S(C)(=O)=O)ncc2Cl)cc1,33.8 µM (active),
COc1ccc(OC)c(NC(=O)c2cc(S(=O)(=O)NCc3ccco3)ccc2F)c1,,-2.65% (inactive)
COc1cc(C(C)=O)ccc1OCC(=O)Nc1ccc(Cl)c(S(=O)(=O)N2CCOCC2)c1,,-7.28% (inactive)
COc1ccc2cc(/C=C3\SC(=S)NC3=O)c(N3CCOCC3)nc2c1,,-2.49% (inactive)
COc1ccc(-c2csc(NC(=O)c3ccccc3NS(=O)(=O)c3ccc(F)c(F)c3)n2)cc1,,-3.22% (inactive)
Brc1ccc(CNc2ccc3ncccc3c2)cc1,,0.575% (inactive)
O=C(O)/C=C/c1ccc(S(=O)(=O)Nc2ccccc2C(=O)Nc2ccc(F)cc2)cc1,,-0.301% (inactive)
O=S(=O)(Nc1cc(Cl)ccc1-n1cncn1)c1cc(Br)ccc1Br,,-0.878% (inactive)
CC(C)Cc1nc2oc3c(Cl)ncnc3c2c2c1CCC2,,-4.6% (inactive)
CCOc1cc(N2CCOCC2)c(OCC)cc1NC(=O)c1cc(S(=O)(=O)N2CCOCC2)ccc1C,,-0.64% (inactive)
CC(=O)c1ccc(N(C(=O)CNC(=O)c2ccco2)C(C(=O)NC2CCCC2)c2ccncc2)cc1 (stereo not drawn),,-0.321% (inactive)
Nc1nc(SCC(=O)C23CC4CC(CC(C4)C2)C3)n[nH]1,,1.45% (inactive)
COc1cc([N+](=O)[O-])cc(/C=C2/SC(=S)N(Cc3ccccc3)C2=O)c1O,,-3.99% (inactive)
CCCCn1c(-c2c(Cl)c(C)nn2C)n[nH]c1=S,,2.87% (inactive)
Cc1ccc(C)c(N2CCN(C(=O)CCS(=O)(=O)c3ccc4c(c3)CCN4C(=O)C3CC3)CC2)c1,,0.0752% (inactive)
Clc1ccc(CSc2nnc(CNc3cccc(Cl)c3)o2)cc1,,0.688% (inactive)
O=C(OCn1ncc(Cl)c(Cl)c1=O)c1ccccc1Cl,,-5.91% (inactive)

Structure (SMILES),Potency,"activity change, negative = inhibition"
c1ccc2c(CSc3ncnc4nc[nH]c34)cccc2c1,,1.84% (inactive)
CC(C)c1nnc(NC(=O)c2nc(S(=O)(=O)Cc3ccccc3F)ncc2Cl)s1,,-6.24% (inactive)
Cc1cccc(NC(=O)c2ccc(Cl)c(S(=O)(=O)N3CCc4ccccc43)c2)n1,,-9.41% (inactive)
Cc1cccc(/C=C/C(=O)c2cc(Br)ccc(=O)c2O)c1,,-0.0449% (inactive)
CN1CCN(C2=CC3=CC(=C(C#N)C#N)CCC3CC2)CC1 (stereo not drawn),,0.754% (inactive)
CCOC(=O)CCCCCC(=O)Nc1ccc2c(c1)CC(=O)N([C@H](C)CO)C[C@@H](C)[C@H](CN(C)Cc1ccc3c(c1)OCO3)O2,,1.07% (inactive)
Cc1cc(C(=O)CCl)c(C)n1CCc1ccccc1,,-0.254% (inactive)
CCn1c(=NC(=O)CSC(C)=O)sc2cc(OC)ccc21,,-1.89% (inactive)
COc1ccc(-n2ncc3c(N(C)C4CCCCC4)ncnc32)cc1,,-3.61% (inactive)
Cc1cc(-n2c(C)cc(C(=O)CSc3[nH]c(=O)cc(C(F)(F)F)c3C#N)c2C)no1,,2.79% (inactive)
C/C(=N\Nc1cc(C)nc(-c2ccccc2O)n1)c1ccccc1,,0.625% (inactive)
CCN(CC)c1ccc2nc3ccccc3[n+](CC)c2c1,30.1 µM (active),
O=C(Nc1ncc(S(=O)(=O)c2ccc([N+](=O)[O-])cc2)s1)c1ccccc1F,,-0.0884% (inactive)
COC(=O)c1ccc(NC(=O)Nc2ccc(F)c(Cl)c2)cc1,,-2.51% (inactive)
c1ccc2c(Cn3nnc4ccccc43)cccc2c1,,2.75% (inactive)
Cc1cc(OCC(=O)Nc2cccc(S(=O)(=O)N3CCCC3)c2)ccc1Cl,,-2.78% (inactive)
O=C(Nc1nc(-c2ccc(Cl)cc2Cl)cs1)c1ccc(OCC2CCCO2)cc1 (stereo not drawn),,-6.16% (inactive)
N#Cc1c(Cl)nsc1NC(=O)c1ccccc1,,-2.2% (inactive)
Cc1csc(NC(=O)c2cc3c(C)nn(Cc4ccccc4Cl)c3s2)n1,,-3.84% (inactive)
COc1cccc(NC(=O)Nc2nc(-c3ccc(OC)c(OC)c3)cs2)c1,13.5 µM (active),
COc1ccc(CNC(=O)C(C)OC(=O)c2cccs2)cc1 (stereo not drawn),,-2.06% (inactive)
COc1ccc(CCNC2=C(Cl)C(=O)N(CCc3ccccc3)C2=O)cc1OC,,-9.23% (inactive)
Cc1ccc(C(=O)C2=C(O)C(=O)N(c3ncccn3)C2c2ccccc2F)o1 (stereo not drawn),,-6.53% (inactive)
CCOc1cc(N2CCOCC2)c(OCC)cc1NC(=O)c1cccc(S(=O)(=O)N2CCOCC2)c1,,-2.11% (inactive)
COc1cc(/C=C(\C#N)c2ccccn2)ccc1OCc1ccc(Cl)cc1,,-1.94% (inactive)

Structure (SMILES),Potency,"activity change, negative = inhibition"
O=S(=O)(Nc1cccnc1)c1ccc(C2CCCCC2)cc1,,1.64% (inactive)
O=C(NC1C2CC3CC(C2)CC1C3)c1ccc2c(c1)OCO2 (stereo not drawn),,1.26% (inactive)
CC1(C)CC2(CCCN3C(=O)CSC32)CCS1 (stereo not drawn),,-0.704% (inactive)
CCOC(=O)c1c(NC(NC(=O)C(C)C)C(Cl)(Cl)Cl)sc2c1CCC2 (stereo not drawn),,-0.795% (inactive)
Cc1ccccc1NC(=O)c1cc2ccccn2n1,,2.78% (inactive)
COc1ccc(/C=N/n2c(SC)nnc(C(C)(C)C)c2=O)cc1,,-0.342% (inactive)
OCCSc1nnc(Nc2ccccc2)s1,,0.323% (inactive)
CCS(=O)(=O)c1ncc(Cl)c(C(=O)Nc2ccc(S(=O)(=O)N(C)c3ccccc3)cc2)n1,42.6 µM (active),
O=S(=O)(c1cc(C(F)(F)F)ccc1Cl)N1CCN(c2ncnc3ccccc23)CC1,,-3.64% (inactive)
COC(=O)c1ccc(-c2noc(CN(C)CCC3CCCCO3)n2)cc1 (stereo not drawn),,-0.562% (inactive)
CCc1ccccc1NC(=O)CN1CCN(C(=O)CNC(=O)Cc2cccc3ccccc23)CC1,,1.56% (inactive)
Cc1cccc(OCC(=O)Nc2nc3ccc([N+](=O)[O-])cc3s2)c1C,,2.41% (inactive)
O=C(Nc1ccc(Cl)c(Cl)c1)Nc1ccccc1O,,-3.37% (inactive)
CSc1nc(-c2ccc(Cl)cc2Cl)[nH]c(=O)c1C#N,,-0.495% (inactive)
O=C(Nc1ccc(SC(F)F)cc1)c1ccc2c(=O)n3c(nc2c1)CCC3,,-2.9% (inactive)
CN(c1cccc(NC(=O)c2ccc(Cl)c(S(=O)(=O)Nc3ccccc3)c2)c1)S(C)(=O)=O,,1.14% (inactive)
O=C(Nc1ccc(Oc2ccc(Cl)cc2)c(Cl)c1)c1cc(I)cc(I)c1O,,-0.309% (inactive)
Cc1ccc(-n2c(Cl)c(Cl)nc(Cl)c2=O)cc1,37.9 µM (active),
Cc1c(Cl)sn(-c2ccc(Cl)cc2)c1=O,,-7.13% (inactive)
CC(C)(C)C(=O)NC(NC(=S)Nc1sc2c(c1C#N)CCCC2)C(Cl)(Cl)Cl (stereo not drawn),,0.759% (inactive)
COc1ccccc1C1CCN(c2cc(O)ccc2[N+](=O)[O-])CC1,,1.21% (inactive)
CCn1c(Cl)c(C=O)s/c1=N\S(=O)(=O)c1ccccc1,37.9 µM (active),
O=C(O)c1ccc(Cl)cc1Nc1nc2cc(Cl)ccc2o1,,-1.31% (inactive)
